B1: uchl1_2_7554 (protein)
chain: ETKFVGVLVEIESVNPETGKEYKSRRTLIGTASAIEKLAEEVLELVRTFKEKTKAPVKVKVTVYVSDEETAKKAEKEFKKLEEELKKEGVEVEVEVIVVK
B2: uchl1_2_7559 (protein)
chain: KTKFVGVLVKVEAVDEKTGKVKKARRTFIGTEENIEKLVEEIEKYVLEFQKEHGKDVKVKIHGVVSDEETAEKLKKKLEEMKKRLEKEGIKVEIEVTVAK
B3: uchl1_2_7562 (protein)
chain: KPVFIGVLVTLTAEDKETGKTYRSRRTLIFTESAIEALAEEIKELALNFRDTVGVPVKVEIKVFSTDEAVVERTVAILEKMAEELAKEGIEVTITGEVVK
B4: uchl1_2_7568 (protein)
chain: KTVFVGVKVTLTSENKETGKTYKSTHTLIFTESAIEKLVEEIERLALEFKDATGVPVKVDIEVYSTDEEVLKKLMKELKKMAERLKKEGIEVNITGTLVK
B5: uchl1_2_7563 (protein)
chain: ETVFVGVLVTLTAENAETGETFRSRRTYIFTESAIDALVAEIERDALAFREQTGVPVTVDIHIVSTDEAVVRRLEAALRAMAERLAAHGITVNISSTVVR
B6: uchl1_2_7557 (protein)
chain: KSEFVGVLVTITARDEETGEVKVARRTFIGLAEDIEKLVEEIKKLVLEFKAQYNVPVEVDIKAVVSSEETAEKLKKELEKMKKELEKEGITVNIEVEVVE
B7: uchl1_2_7564 (protein)
chain: KTIFIGVLVELIAEDEETGKVYRSRHTYIFTESAIDALVEQIKEDALAFKEQTGVPVRVRIHIVSTNEEVVKKLKEKLEEMAEELKKEGIEVEISYTVVK
B8: uchl1_2_7567 (protein)
chain: KPVFIGVKLTLTSKDEKTGKTYKSTHTLIFTESAIDKLVEEIERLALEFQKATGVPVTANIEVYSTDKEVLEKLMKKLKEMAKRLAKEGIKVNIEGKLVE
B9: uchl1_2_7565 (protein)
chain: ETIFIGVLVTLTSRDEATGKVYRSRRTLIFTESAIDALVEEIKEDALAFKAQTGVPVTVNIHIVSTNEEVVEKLKKKLEEMAKELAKEGITVNISYTVVK
B10: uchl1_2_7569 (protein)
chain: KTVFVGVKVTLEAYDEKTGKRYRSRHTLIFTEDSIEALAKEIKELALDFQKDVGVPVTVNIEVYSTDEAVVKKTMAVLEKMAKELAKEGIKVNITGTVVK
B11: uchl1_2_7558 (protein)
chain: KSEFVGVKVTITAEDPETGKVYVAKRTFIGLASDIEKLVEEVKKLVLEFKADKKVPVKVKIEAVVSSEETAERLKKELEKMKKELAKEGIEVEITVKVVK
B12: uchl1_2_7555 (protein)
chain: ASQFVGVLVTITAKDEKTGKTYVSRRTLIGTAESIEKMVEEIKELVLRFKDITKAPVEVKIEVYVSTEETAERMEKELEKLKEELEKKGVKVEIEVHVVE
B13: uchl1_2_7570 (protein)
chain: KTVFVGVLVTLTSKDAKTGKTYKSRRTYIFTESSIEALAKEIKEDALAFQKDVGVPVTVDIKIYSTKEEVVKKTKAVLEKMAEELAKEGIKVNITGTVVK
B14: uchl1_2_7556 (protein)
chain: KTVFVGVAIDLTSTNPETGEVFRSRRTLIGTASAIEAMAEEVRELILRFREETGGPVEVRILVVSSDEAVARRLVALLEAMAAELAAEGVTVTVTRRVLK
B15: uchl1_2_7566 (protein)
chain: ETVFVGVKVTLTSYDEKTGKTYKSTRTLIFTESSIDAAVEEIRELALSFREQVGVPVKVEIHIVSTREEVLERLKEKLEEMAEELKEEGIEVEISGEVVK
B16: uchl1_2_7560 (protein)
chain: KTQFVGVRVDITSLNPETGEVFRARRTLIGTEDSLEAMLEEVRRLVLDFKEQYGGETRVEIRITVSTEETGERAKRLAEELKEELEKEGIEVEVEVEVAK

Biological target: UCHL1, P09936
Sequence (P09936 whole entry, looked up, the tested form may be a part): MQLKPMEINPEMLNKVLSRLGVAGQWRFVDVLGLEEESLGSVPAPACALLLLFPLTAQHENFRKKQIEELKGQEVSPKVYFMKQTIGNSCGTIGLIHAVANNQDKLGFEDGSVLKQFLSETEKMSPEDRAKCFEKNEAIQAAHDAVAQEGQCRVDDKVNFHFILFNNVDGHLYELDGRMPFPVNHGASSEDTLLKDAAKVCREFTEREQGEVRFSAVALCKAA
Assay: median log2 fold change of GCK-ALFA target abundance (FLAG IP / Myc IP barcode read proportion) (log2 ratio); each designed protein is fused to an ALFA-tag nanobody in HEK293 cells to bring the named protein to FLAG-tagged glucokinase (GCK); Myc marks an untargeted standard; higher = target protein stabilised (more abundant)
Settings: target protein: 3xFLAG-MCP-GCK-ALFA reporter; HEK293 landing pad (RPLP)
Method in brief: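 Binders fused to an ALFA nanobody were recombined as a library into HEK293 landing-pad cells, which were induced with 2 μg mL^−1 doxycycline and then transfected to express a FLAG-tagged target and a Myc-tagged standard. After 48 h, circular RNA barcodes recovered by anti-FLAG and anti-Myc immunoprecipitation of lysates were reverse transcribed, amplified and sequenced. Each binder's target abundance is the median log2 ratio of FLAG to Myc barcode read proportions, from barcodes present at ≥10^−7 in both replicates, binders carrying ≥3 barcodes per replicate, a 10^−6 pseudocount and pooled replicates.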

Binder | median log2 fold change
B1 | -0.73
B2 | -0.255
B3 | -1.04
B4 | -0.4
B5 | -0.142
B6 | -0.214
B7 | -0.635
B8 | -0.668
B9 | -0.661
B10 | -1.14
B11 | -0.285
B12 | -0.856
B13 | -0.683
B14 | -0.249
B15 | -0.335
B16 | 0.0724
